Results on 23 molecules are retold here after the supplement of paper PMC10127200.

Holding throughout (assay): Euclidean distance of Cell Painting phenotypic profile (signed KS, 77 features) to DMSO centroid (dimensionless distance); 5 or 10 uM (library dependent); higher = stronger phenotypic change vs DMSO (phenoactivity)
Settings in all cases: 48 h

Experiment [1] relates to 786-O. In outline: (§1)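 Five cancer lines, together with a healthy fibroblast line, received library compounds for 48 h at a library-dependent 10 or 5 uM and 0.1% DMSO final. Harmony then derived 77 features from confocal 20X images (9 fields/well) of the stained cells, scoring each as a signed Kolmogorov-Smirnov statistic against same-plate vehicle wells. After plate-position correction, correlation weighting and replicate averaging at the top dose, phenoactivity was taken as each profile's Euclidean distance to the median vehicle profile.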

Experiment [2] has as its system A549. In outline:
as §1

Experiment [3] relates to DU145. In short, it runs like this:
as §1

Experiment [4] concerns FB. In short, it runs like this: as §1
Experiment [5] relates to HEPG2. In outline: as §1
Experiment [6] deals with OVCAR4. In short, it runs like this: as §1

Counter-ions that a name gives are not always drawn.

On to `O=C(O)C1(C(=O)O)CCC1.[NH2-].[NH2-].[Pt+2]` [Carboplatin], for which the Euclidean distance in experiment [1] came out at 2.76; in experiment [2] it was 1.98; in experiment [3] it was 2.65; in experiment [4], 2.23; in experiment [5], 2.58; in experiment [6] it was 2.66.

Consider `C=C(c1ccc(C(=O)O)cc1)c1cc2c(cc1C)C(C)(C)CCC2(C)C` [Bexarotene], for which the Euclidean distance in experiment [1] came out at 2.33; in experiment [2] it was 2; in experiment [3], 1.58; in experiment [4], 1.39; in experiment [5] it was 1.63; in experiment [6] it was 1.48.

With `CCCCC(CC)COC(=O)CC(C(=O)OCC(CC)CCCC)S(=O)(=O)O` (stereo not drawn) [Docusate Sodium], the Euclidean distance in experiment [1] was found to be 0.771; in experiment [2] it was 0.602; in experiment [3], 0.942; in experiment [4], 1.2; in experiment [5] it was 0.96; in experiment [6] it was 1.25.

For `Nc1ccccc1NC(=O)c1ccc(CNc2nccc(-c3cccnc3)n2)cc1` [Mocetinostat (MGCD0103)], the Euclidean distance in experiment [1] was 3.18; in experiment [2], 3.33; in experiment [3], 2.95; in experiment [4], 3.48; in experiment [5], 3.36; in experiment [6], 3.38.

As to `COc1cccc(Nc2c(C(N)=O)cnc3c(C)cc(S(=O)(=O)c4cccc(C(=O)N(C)C)c4)cc23)c1`, the Euclidean distance in experiment [1] was determined as 1.2; in experiment [2] it was 0.89; in experiment [3] it was 1.05; in experiment [4], 1.95; in experiment [5] it was 1.19; in experiment [6] it was 1.48.

On to `CO[C@H]1C(=O)[C@]2(C)[C@@H](OC)C[C@H]3OC[C@@]3(OC(C)=O)[C@H]2[C@H](OC(=O)c2ccccc2)[C@]2(O)C[C@H](OC(=O)[C@H](O)[C@@H](NC(=O)OC(C)(C)C)c3ccccc3)C(C)=C1C2(C)C` [Cabazitaxel], for which the Euclidean distance in experiment [1] was 3.68; in experiment [2], 3.16; in experiment [3], 3.88; in experiment [4], 2.6; in experiment [5] it was 1.97; in experiment [6], 2.5.

`O=C(O)Cc1ccccc1Nc1c(Cl)cccc1Cl` [Diclofenac Potassium]: the Euclidean distance was 1.38 in experiment [1]; 0.427 in experiment [2]; 0.963 in experiment [3]; 1.35 in experiment [4]; 1.1 in experiment [5]; 0.893 in experiment [6].

`Cc1c(CN2CCN(C(=O)[C@H](C)O)CC2)sc2c(N3CCOCC3)nc(-c3cnc(N)nc3)nc12`: the Euclidean distance in experiment [1] was 4.15; in experiment [2] it was 2.91; in experiment [3] it was 1.8; in experiment [4], 4.11; in experiment [5], 3.04; in experiment [6] it was 3.09.

On to `OCCOc1ccc(/C(=C(/CCCl)c2ccccc2)c2ccccc2)cc1` [Ospemifene], for which the Euclidean distance was determined as 0.936 in experiment [1]; 1.29 in experiment [2]; 0.819 in experiment [3]; 0.945 in experiment [4]; 1.26 in experiment [5]; 1.06 in experiment [6].

As for `CC(C)[C@H]1C(=O)N[C@@H](CCCNC(=N)N)C(=O)NCC(=O)N[C@@H](CC(=O)O)C(=O)N[C@H](Cc2ccccc2)C(=O)N1C` [Cilengitide], the Euclidean distance in experiment [1] stood at 2.25; in experiment [2], 1.28; in experiment [3] it was 0.875; in experiment [4], 1.15; in experiment [5], 4.37; in experiment [6], 2.86.

In the case of `CC(C(=O)O)c1ccc(C(=O)c2cccs2)cc1` (stereo not drawn) [Suprofen], the Euclidean distance in experiment [1] was 1.32; in experiment [2], 0.825; in experiment [3] it was 0.656; in experiment [4], 0.981; in experiment [5], 2.04; in experiment [6], 1.01.

With `CNC(=O)c1cc(Oc2ccc(NC(=O)Nc3ccc(Cl)c(C(F)(F)F)c3)cc2)ccn1` [Sorafenib], the Euclidean distance in experiment [1] is 2.08; in experiment [2], 2.51; in experiment [3], 1.74; in experiment [4], 1.78; in experiment [5], 2.93; in experiment [6] it was 2.28.

As to `C1N2CN3CN1CN(C2)C3` [Methenamine], the Euclidean distance in experiment [1] is 1.23; in experiment [2], 0.437; in experiment [3], 0.592; in experiment [4], 0.896; in experiment [5], 0.586; in experiment [6] it was 1.2.

Turning to `Cc1nnc(C(C)C)n1C1C[C@H]2CC[C@@H](C1)N2CC[C@H](NC(=O)C1CCC(F)(F)CC1)c1ccccc1` (stereo in doubt) [Maraviroc], the Euclidean distance in experiment [1] was 1.35; in experiment [2], 0.711; in experiment [3], 1.04; in experiment [4] it was 1.1; in experiment [5], 0.487; in experiment [6], 1.71.

As for `NC(=O)Nc1sc(-c2ccc(F)cc2)cc1C(N)=O`, the Euclidean distance in experiment [1] was found to be 1.85; in experiment [2] it was 1.8; in experiment [3] it was 2.12; in experiment [4], 3.25; in experiment [5] it was 0.991; in experiment [6] it was 1.

As for `CC(=O)Oc1cc(C(F)(F)F)ccc1C(=O)O` [Triflusal], the Euclidean distance in experiment [1] amounted to 1.03; in experiment [2], 1.2; in experiment [3] it was 0.857; in experiment [4], 0.956; in experiment [5] it was 0.829; in experiment [6], 1.16.

`NC(=N\CCCCCC/N=C(N)/N=C(\N)Nc1ccc(Cl)cc1)/N=C(\N)Nc1ccc(Cl)cc1` [Chlorhexidine diacetate]: the Euclidean distance in experiment [1] is 2.69; in experiment [2], 4.3; in experiment [3], 3.46; in experiment [4], 2.04; in experiment [5], 3.03; in experiment [6], 3.25.

For the molecule `CCOc1nc2cccc(C(=O)OCc3oc(=O)oc3C)c2n1Cc1ccc(-c2ccccc2-c2noc(=O)[nH]2)cc1` [Azilsartan Medoxomil], the Euclidean distance is 0.852 in experiment [1]; 1.33 in experiment [2]; 0.487 in experiment [3]; 0.689 in experiment [4]; 0.927 in experiment [5]; 0.929 in experiment [6].

Take `CN(C)Cc1c(C(=O)NCCOc2ccc(C(=O)NO)cc2)oc2ccccc12`: the Euclidean distance was found to be 2.9 in experiment [1]; 4.31 in experiment [2]; 3.96 in experiment [3]; 3.8 in experiment [4]; 4.14 in experiment [5]; 3.47 in experiment [6].

Regarding `N=C(N)c1ccc(OCCCCCOc2ccc(C(=N)N)cc2)cc1` [Pentamidine], the Euclidean distance in experiment [1] was found to be 1.54; in experiment [2], 2.11; in experiment [3], 1.64; in experiment [4] it was 0.958; in experiment [5] it was 2.12; in experiment [6], 1.65.

With `CN1[C@@H](CC(=O)c2ccccc2)CCC[C@H]1C[C@H](O)c1ccccc1` [Lobeline hydrochloride], the Euclidean distance in experiment [1] worked out at 1.09; in experiment [2], 0.739; in experiment [3], 1.56; in experiment [4], 1.44; in experiment [5] it was 0.499; in experiment [6], 1.16.

Consider `Cc1[nH]c2ccccc2c1CCNC(=O)c1cccs1`, for which the Euclidean distance is 0.729 in experiment [1]; 2.31 in experiment [2]; 0.821 in experiment [3]; 0.779 in experiment [4]; 0.553 in experiment [5]; 1.45 in experiment [6].

As for `Cc1onc(-c2ccccc2Cl)c1C(=O)N[C@@H]1C(=O)N2[C@@H]1SC(C)(C)[C@@H]2C(=O)O` [Cloxacillin Sodium], the Euclidean distance came out at 0.711 in experiment [1]; 0.744 in experiment [2]; 0.6 in experiment [3]; 0.941 in experiment [4]; 1.02 in experiment [5]; 1.39 in experiment [6].
